Laboratory results from PubChem BioAssay (NCATS).
Records with an inconclusive call do not appear. Activity calls are given as the source filed them. Calls follow the shape of the dose curve; as a rule, active = well fitted curve in the direction sought with a large enough effect; inconclusive = small, poorly fitted or top-dose-only effect, or another doubt; inactive = no such curve, though single readings can be large; an effect the other way counts as inactive or inconclusive.

Tests used:
[1] = Cellular Toxicity (caspase-3) Jurkat (AID 655); conditions: Jurkat caspase-3 activation, luminescence; series mostly up to 92.2 µM;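 also: cells exposed to compound for 16 h at 37 °C before reading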
Outline: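 Caspase 3/7 activation is scored as increased luminescence in Jurkat cells cultured with compound for 16 hours in complete medium. AC50 values come from Hill fits of qHTS concentration-response data normalized to DMSO and 100 uM tamoxifen controls.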

[2] = Cellular Toxicity (caspase-3) HUV-EC-C (AID 656); conditions: HUV-EC-C cells, caspase-3 activation (apoptosis), vehicle = 0, 100 µM tamoxifen = 100%; series mostly up to 92.2 µM
Outline: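 Read-out: luminescence proportional to caspase 3/7 activity, measured 20 min after adding Caspase-Glo 3/7 reagent. Cells (HUV-EC-C) had received compound for 16 hr at 37°C. Increases relative to DMSO and 100 uM tamoxifen gave concentration-response AC50 values.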

[3] = Cellular Toxicity (caspase-3) SHSY5Y (AID 657); conditions: SH-SY5Y caspase-3 activation, DMSO zero, 10 µM staurosporine = 100%; series mostly up to 91.7 µM;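 also: cells exposed to compound for 16 hours at 37 °C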
Outline: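 Cells plated and incubated 5 h at 37 °C, dosed over a concentration range, incubated 16 h, then given Caspase-Glo 3/7 reagent for 1 h at room temperature before luminescence reading. Staurosporine (10 uM) defined full stimulation.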

[4] = Cellular Toxicity (caspase-3) BJ (AID 658); conditions: BJ fibroblasts, luminescence, normalized: DMSO 0%, staurosporine 100%; series mostly up to 91.7 µM
Outline: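 qHTS, BJ fibroblasts, 1000 cells/well; 5 hr preincubation, 16 hr compound, 37 °C; Caspase-Glo 3/7 reagent, 1 hr RT; luminescence. DMSO = 0%, 10 uM staurosporine = 100%. Hill-equation AC50.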

[5] = Cellular Toxicity (caspase-3) MRC-5 (AID 659); conditions: MRC-5 cells, luminescence; Potency: caspase-3 activation; series mostly up to 91.7 µM
Outline: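 MRC-5 fibroblasts, 1500/well; 16 h cpd, 37 °C; Caspase-Glo 3/7, 1 h RT; lumi read. Norm: DMSO = 0%, 10 uM staurosporine = 100%. Hill-fit AC50 from qHTS conc-response.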

[6] = Cellular Toxicity (caspase-3) Mesangial (AID 660); conditions: mesangial cells, normalized: DMSO 0%, 100 µM tamoxifen 100%; series mostly up to 91.7 µM;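 also: cells exposed to compound for 16 h before the caspase read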
Outline: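 Caspase 3/7 activation measured by Caspase-Glo 3/7 luminescence (20 min, room temperature) following 16 h exposure of mesangial cells (1000/well); AC50 from Hill-equation fit, normalized to DMSO and 100 uM tamoxifen.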

[7] = Cellular Toxicity (caspase-3) SK-N-SH (AID 661); conditions: SK-N-SH caspase-3 activation, qHTS, DMSO as zero, staurosporine as full; series mostly up to 91.7 µM
Outline: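 Caspase 3/7 activation was read by luminogenic substrate cleavage after 16 hour treatment of SK-N-SH cells. Signal was scaled between DMSO and 10 uM staurosporine, and concentration-response data were fitted with the Hill equation for AC50.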

[8] = Cellular Toxicity (caspase-3) H-4-II-E (AID 663); conditions: H-4-II-E rat hepatoma, scaled: DMSO 0%, 100 µM tamoxifen 100%; series mostly up to 92.2 µM;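 also: cells exposed to compound for 16 hr before readout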
Outline: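 H-4-II-E rat hepatoma, 1500 cells/well, 5 hr settle at 37 °C; compound 16 hr, 37 °C, complete medium; Caspase-Glo 3/7, 20 min RT; luminescence. DMSO = 0%, 100 uM tamoxifen = 100%; Hill-equation AC50.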

[9] = Cellular Toxicity (caspase-3) Hek293 (AID 664); conditions: HEK293 caspase-3 activation, DMSO = 0%, 100 µM tamoxifen = 100%; series mostly up to 92.2 µM;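 also: cells exposed to compound for 16 h at 37 °C before readout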
Outline: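 Concentration-response qHTS: caspase 3/7 activation measured by luminescent aminoluciferin substrate cleavage after 16 h compound exposure of Hek 293 cells. AC50 from Hill equation, with DMSO as basal and 100 uM tamoxifen as 100%.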

[10] = Cellular Toxicity (caspase-3) N2a (AID 665); conditions: N2a cells, luminescence, normalized: DMSO 0%, 10 µM staurosporine 100%; series mostly up to 92.2 µM;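 also: compound exposure lasted 16 h at 37 °C before readout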
Outline: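 Caspase-3/7 activation measured as luminescence from Caspase-Glo reagent (1 h, room temperature) after 16 h compound exposure of mouse N2a cells. AC50 values from Hill-equation concentration-response, scaled between DMSO and 10 uM staurosporine.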

[11] = Cellular Toxicity (caspase-3) NIH 3T3 (AID 666); conditions: NIH 3T3 caspase-3 activation, apoptosis/toxicity, 0% DMSO, 100% is 100 µM tamoxifen; series mostly up to 92.2 µM;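 also: caspase signal read after 16 h compound exposure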
Outline: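 Caspase-Glo 3/7 luminescence reported caspase activation in 1000 NIH 3T3 cells/well after 16 h compound exposure at 37 C. DMSO set basal and 100 uM tamoxifen set 100% stimulation; concentration-response modeled with the Hill equation for AC50.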

[12] = molecular target: Cytochrome P450 3A4 (Homo sapiens) (UniProt P08684); experiment: qHTS Assay for Inhibitors and Substrates of Cytochrome P450 3A4 (AID 884); conditions: recombinant CYP3A4, Luciferin-PPXE luminescence; series mostly up to 57.1 µM; also: nearly all actives have a fitted effect of over 50% in size
Outline: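 Luminescent readout of luciferin produced by CYP3A4 (20 nM) dealkylation of Luciferin-PPXE, 25 uM (its KM). NADPH-driven reaction ran 60 min at RT after 10 min compound preincubation; data scaled to 57 uM ketoconazole as 100% inhibition.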

[13] = molecular target: Guanine nucleotide-binding protein G(i) subunit alpha-1 (Homo sapiens) (UniProt P63096); experiment: qHTS Assay for Inhibitors of RGS12 GoLoco Motif Activity (Green Fluorophore) (AID 879); conditions: Galphai1/FITC-RGS12 GoLoco peptide, fluorescence polarization; series mostly up to 57.1 µM;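 also: negative values mean loss of peptide binding seen as reduced polarization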
Outline: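 A drop in FITC polarization marked displacement of the FITC-tagged RGS12 GoLoco peptide (10 nM) from Gαi1 (50 nM). Compounds were incubated 10 min at room temperature in Tris pH 7.5 buffer containing 150 mM NaCl, 0.1 mM GDP and 0.05% NP40; unlabeled peptide titration served as control.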

[14] = molecular target: Cytochrome P450 2C9 (Homo sapiens) (UniProt P11712); experiment: qHTS Assay for Inhibitors and Substrates of Cytochrome P450 2C9 (AID 883); conditions: recombinant CYP2C9, luciferin-H luminescence, 60 min; series mostly up to 57.1 µM; also: nearly all actives have a fitted effect of over 60% in size
Outline: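 Human CYP2C9 (10nM) with Luciferin-H at 100uM (its KM) in 25mM KPO4; compound preincubated 10 min at 37C, then NADPH regeneration for 60 min at 37C. Luciferin read by luminescence after detection reagent; normalized to 57uM sulphaphenazole as full inhibition.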

[15] = molecular target: Cytochrome P450 3A4 (Homo sapiens) (UniProt P08684); experiment: qHTS Assay for Activators of Cytochrome P450 3A4 (AID 885); conditions: recombinant CYP3A4, Luciferin-PPXE luminescence, 60 min; series mostly up to 57.1 µM; also: nearly all actives have a fitted effect of over 65% in size
Outline: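 CYP3A4 activity: Luciferin-PPXE O-dealkylation, 25uM substrate, 200mM KPO4, RT throughout. Read-out is luciferase luminescence; higher values reflect activation.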

[16] = molecular target: Cytochrome P450 2C19 (Homo sapiens) (UniProt P33261); experiment: qHTS Assay for Inhibitors and Substrates of Cytochrome P450 2C19 (AID 899); conditions: recombinant CYP2C19, luciferin-H EGE luminescence; series mostly up to 57.1 µM; also: nearly all actives have a fitted effect of over 60% in size
Outline: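 5 nM human CYP2C19 with 10uM Luciferin-H EGE (at KM) in 50mM KPO4, compound preincubated 10 min at 37C, then NADPH regeneration for 60 min at 37C. Luciferin read by luminescence after detection reagent; normalized to 57uM ketoconazole as full inhibition.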

[17] = Confirmation and Secondary Assay for Modulators of Hemoglobin Beta Chain Splicing at IVS2 654 locus (AID 910); conditions: HeLa EGFP-654 splicing reporter, GFP fluorescence, 48 h; series mostly up to 46.1 µM;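 also: HeLa cells stably carrying EGFP split by mutant beta-globin IVS2-654 intron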
Outline: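 HeLa cells stably expressing EGFP interrupted by β-globin IVS2-654 intron, seeded overnight in Opti-MEM/2% FCS, then treated 2 days at 37 °C. Restored splicing read as total peak GFP intensity per well by laser scanning cytometry (488 nm excitation, 500–520 nm emission); 500 nM antisense PNA as control.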

[18] = molecular target: Cytochrome P450 2D6 (Homo sapiens) (UniProt P10635); experiment: qHTS Assay for Inhibitors and Substrates of Cytochrome P450 2D6 (AID 891); conditions: recombinant CYP2D6, luciferin-ME EGE luminescence; series mostly up to 57.1 µM;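 also: luciferin methyl ether substrate demethylated by CYP2D6 with NADPH regeneration; nearly all actives have a fitted effect of over 60% in size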
Outline: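 Luminescent read-out of luciferin formed by 5 nM human CYP2D6 demethylating 30 uM Luciferin-ME EGE (Km level) over 60 min at room temperature after NADPH regeneration addition. Data normalized to full inhibition by 1.43 uM quinidine.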

Measured: Potency

Sequence of Cytochrome P450 3A4 (Homo sapiens) (P08684 whole entry, looked up): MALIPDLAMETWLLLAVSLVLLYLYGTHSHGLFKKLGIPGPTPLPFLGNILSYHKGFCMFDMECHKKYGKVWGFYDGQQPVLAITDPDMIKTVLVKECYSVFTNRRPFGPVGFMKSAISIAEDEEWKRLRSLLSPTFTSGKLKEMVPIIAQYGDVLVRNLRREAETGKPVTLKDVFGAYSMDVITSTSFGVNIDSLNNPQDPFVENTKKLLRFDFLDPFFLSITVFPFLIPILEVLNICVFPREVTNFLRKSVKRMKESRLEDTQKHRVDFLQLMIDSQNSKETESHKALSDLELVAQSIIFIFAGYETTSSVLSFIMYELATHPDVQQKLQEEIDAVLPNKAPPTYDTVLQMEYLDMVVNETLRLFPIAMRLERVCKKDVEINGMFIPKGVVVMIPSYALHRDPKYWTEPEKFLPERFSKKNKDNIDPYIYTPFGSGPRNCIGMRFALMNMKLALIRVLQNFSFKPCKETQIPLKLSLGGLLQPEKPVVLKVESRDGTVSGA
Sequence of Guanine nucleotide-binding protein G(i) subunit alpha-1 (Homo sapiens) (P63096 whole entry, looked up): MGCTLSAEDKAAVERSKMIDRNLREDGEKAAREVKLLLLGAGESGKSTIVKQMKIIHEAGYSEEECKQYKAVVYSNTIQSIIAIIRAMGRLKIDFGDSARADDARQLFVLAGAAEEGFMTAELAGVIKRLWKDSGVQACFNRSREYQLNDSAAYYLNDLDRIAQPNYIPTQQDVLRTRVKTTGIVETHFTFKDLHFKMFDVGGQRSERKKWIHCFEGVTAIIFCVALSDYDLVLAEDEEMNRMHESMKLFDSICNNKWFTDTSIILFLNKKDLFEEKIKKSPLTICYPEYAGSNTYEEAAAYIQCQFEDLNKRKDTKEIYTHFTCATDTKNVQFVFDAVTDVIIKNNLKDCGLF
Sequence of Cytochrome P450 2C9 (Homo sapiens) (P11712 whole entry, looked up): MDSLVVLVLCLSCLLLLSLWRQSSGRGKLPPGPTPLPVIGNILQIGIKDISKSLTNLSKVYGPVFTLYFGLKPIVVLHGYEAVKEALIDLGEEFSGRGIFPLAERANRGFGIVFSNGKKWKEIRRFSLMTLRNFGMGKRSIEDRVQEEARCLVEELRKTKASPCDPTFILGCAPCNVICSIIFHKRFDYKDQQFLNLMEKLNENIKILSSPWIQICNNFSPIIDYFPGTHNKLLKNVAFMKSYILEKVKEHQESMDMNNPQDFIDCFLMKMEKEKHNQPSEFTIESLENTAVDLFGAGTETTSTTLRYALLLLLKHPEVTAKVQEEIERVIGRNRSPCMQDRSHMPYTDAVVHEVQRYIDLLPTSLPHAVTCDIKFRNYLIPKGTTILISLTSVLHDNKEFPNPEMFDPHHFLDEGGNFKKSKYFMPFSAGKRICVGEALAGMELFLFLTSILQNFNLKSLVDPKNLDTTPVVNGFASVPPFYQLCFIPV
Sequence of Cytochrome P450 2C19 (Homo sapiens) (P33261 whole entry, looked up): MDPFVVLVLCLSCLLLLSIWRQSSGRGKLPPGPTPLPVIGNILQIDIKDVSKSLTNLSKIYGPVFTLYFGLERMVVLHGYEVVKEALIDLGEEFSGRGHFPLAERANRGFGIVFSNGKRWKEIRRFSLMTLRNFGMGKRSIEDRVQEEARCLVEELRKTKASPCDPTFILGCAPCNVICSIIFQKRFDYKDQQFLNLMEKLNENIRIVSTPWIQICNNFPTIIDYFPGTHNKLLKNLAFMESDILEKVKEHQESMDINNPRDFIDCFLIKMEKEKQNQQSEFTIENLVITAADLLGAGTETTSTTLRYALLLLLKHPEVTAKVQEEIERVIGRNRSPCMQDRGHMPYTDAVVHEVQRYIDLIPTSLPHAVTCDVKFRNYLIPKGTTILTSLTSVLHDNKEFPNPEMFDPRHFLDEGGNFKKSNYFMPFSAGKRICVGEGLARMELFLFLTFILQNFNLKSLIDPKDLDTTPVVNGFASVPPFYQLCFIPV
Sequence of Cytochrome P450 2D6 (Homo sapiens) (P10635 whole entry, looked up): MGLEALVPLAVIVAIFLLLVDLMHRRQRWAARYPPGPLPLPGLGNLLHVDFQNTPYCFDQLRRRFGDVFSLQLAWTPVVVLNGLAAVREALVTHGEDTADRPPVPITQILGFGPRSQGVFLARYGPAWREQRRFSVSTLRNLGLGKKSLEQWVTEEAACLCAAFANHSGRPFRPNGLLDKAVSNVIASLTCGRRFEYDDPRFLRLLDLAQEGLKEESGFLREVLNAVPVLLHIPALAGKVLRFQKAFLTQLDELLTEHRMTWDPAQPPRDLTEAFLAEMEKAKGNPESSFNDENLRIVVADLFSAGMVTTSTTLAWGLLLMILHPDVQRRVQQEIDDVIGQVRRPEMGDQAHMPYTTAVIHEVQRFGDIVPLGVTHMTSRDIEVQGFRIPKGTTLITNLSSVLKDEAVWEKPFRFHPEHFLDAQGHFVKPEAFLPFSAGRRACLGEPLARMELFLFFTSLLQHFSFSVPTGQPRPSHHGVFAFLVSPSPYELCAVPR

O=C1O[C@H]([C@@H](O)CO)C(O)=C1O
not listed: [13] | [14] | [15] | [16] | [17] | [18]
inactive: all other assays above

C[C@]12CC[C@@H]3c4ccc(O)cc4CC[C@H]3[C@@H]1CCC2=O
inactive: [13]

NC(=O)c1ncn([C@@H]2O[C@H](CO)[C@@H](O)[C@H]2O)n1
not listed: [12] | [14] | [15] | [16] | [17] | [18]
inactive: all other assays above

CCCCCCCCCCCCCCCC(=O)NCCO
inactive: [13]

CN(C)CCCN1c2ccccc2CCc2ccccc21
inactive: [13] | [14] | [12] | [12] | [15] | [16]

CCCCCCCCCCCCOS(=O)(=O)O
not listed: [13] | [14] | [15] | [16] | [17] | [18]
inactive: all other assays above

CCCn1cnc2c1c(=O)n(CCCCC(C)=O)c(=O)n2C
inactive: [13]

CC12CCC(CC1)C(C)(C)O2
not listed: [13] | [14] | [15] | [16] | [18]
inactive: all other assays above

O=C1c2c(O)cccc2Cc2cccc(O)c21
not listed: [12] | [13] | [14] | [15] | [16] | [18]
inactive: all other assays above

OCc1cc(C(O)CNCCCCCCOCCCCc2ccccc2)ccc1O (stereo not given)
inactive: [13]

Cc1cc2nc3c(=O)[nH]c(=O)nc-3n(C[C@H](O)[C@H](O)[C@H](O)CO)c2cc1C
not listed: [12] | [13] | [14] | [16] | [17] | [18]
inactive: all other assays above

NC(N)=NCCC[C@H](N)C(=O)O
inactive: [13] | [14] | [18]

CN(C)CCC=C1c2ccccc2CCc2ccccc21
not listed: [1] | [14] | [16] | [18]
inactive: all other assays above
